Assay results: PubChem BioAssay (EPA / NIEHS)
Inconclusive results are not listed. Active and inactive are the calls of the source. Rule for the calls: active = hit-call score of the fitted dose curve at least 0.9, where 1 is the maximum; inconclusive = response in the unintended direction; inactive = score below 0.9.

What follows are compounds tested on NCBI gene 100848466 (assay: NVS_NR_bPR: NovaScreen (NVS) Nuclear Receptor Binding Assay for bovine Progextron Receptor (PR) (AID 2283343);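 for AC50: actives lower bound radioligand signal below DMSO meaning displacement of the label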).
In short: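 Scintillation counts of bound radioligand were read 18 hours after chemical addition to membranes extracted from bovine uterus. Displacement was scored as loss of signal relative to DMSO controls. Screening began at 25 uM in duplicate.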

Compound	AC50	outcome
CCOc1ccc2c(c1)C(C)=CC(C)(C)N2	25 µM (active)	–
CCCCC(CC)COC(=O)CC(C(=O)OCC(CC)CCCC)S(=O)(=O)O (configuration not stated)	10.9 µM (active)	–
O=[N+]([O-])C(CO)(CO)CO	–	inactive

The compounds below were run against human Constitutive Androstane Receptor (CAR), NR1I3 (gene 9970) (UniProt Q14994) (assay: NVS_NR_hCAR_Antagonist: NovaScreen (NVS) Nuclear Receptor Binding Assay for human Constitutive Androstane Receptor Antagonism (CAR) (AID 2283344)).
In short: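 Single 25 uM duplicate primary screen, with concentration-series follow-up on actives. Cell-free binding format run in antagonist mode, TR-FRET signal taken 1 h post-dose; activity is signal loss relative to DMSO.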

Sequence of human Constitutive Androstane Receptor (CAR), NR1I3 (gene 9970) (Q14994 whole entry, looked up): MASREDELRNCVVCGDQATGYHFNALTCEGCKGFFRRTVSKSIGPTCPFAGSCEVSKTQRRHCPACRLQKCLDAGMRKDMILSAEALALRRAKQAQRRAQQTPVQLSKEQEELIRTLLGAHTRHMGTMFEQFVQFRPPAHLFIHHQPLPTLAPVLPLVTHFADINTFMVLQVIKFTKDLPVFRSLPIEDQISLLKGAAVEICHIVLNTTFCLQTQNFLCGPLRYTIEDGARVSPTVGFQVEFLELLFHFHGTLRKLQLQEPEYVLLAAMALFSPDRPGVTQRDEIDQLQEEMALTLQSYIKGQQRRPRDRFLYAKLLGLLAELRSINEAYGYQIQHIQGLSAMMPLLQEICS

Compound	outcome	AC50
CCCCc1ccc2c(n1)[C@@H](c1ccc(OC)cc1C[C@H](C)C(=O)O)[C@H](C(=O)O)[C@H]2c1ccc2c(c1)OCO2	inactive	–
COc1cc(-c2nc(NC(=O)c3cc4cc(C)cc(C)c4n3CC(=O)O)sc2CCC2CCCCC2)c(OC)cc1Cl	–	3.54 µM (active)
CCc1c(C(=O)NN2CCCCC2)nn(-c2ccc(Cl)cc2Cl)c1-c1ccc(Br)cc1	inactive	–
O=C(OCCCCCOC(=O)c1ccccc1)c1ccccc1	inactive	–
Cc1ccc(C(C)C)c(O)c1	inactive	–
CCCCCCCCCCC	inactive	–
Cc1nc(-c2ccc3c(c2)CCN(CCC2CCC(NC(=O)/C=C/c4ccc(F)cc4)CC2)CC3)no1 (configuration not stated)	inactive	–
CCCCCCCCCCCC(=O)OC	inactive	–

The compounds below were run against bovine Estrogen Receptor (ER), ESR1 (gene 407238) (UniProt P49884) (assay: NVS_NR_bER: NovaScreen (NVS) Nuclear Receptor Binding Assay for bovine Estrogen Receptor (ER) (AID 2283345);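 note: actives lower the bound radioligand count which means they displace the ER ligand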).
In short: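 Bovine uterine membranes; tritiated or iodinated radioligand; competitive displacement; 18 h; scintillation read; DMSO negative control; 25 uM duplicates, then concentration series for actives.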

Sequence of bovine Estrogen Receptor (ER), ESR1 (gene 407238) (P49884 whole entry, looked up): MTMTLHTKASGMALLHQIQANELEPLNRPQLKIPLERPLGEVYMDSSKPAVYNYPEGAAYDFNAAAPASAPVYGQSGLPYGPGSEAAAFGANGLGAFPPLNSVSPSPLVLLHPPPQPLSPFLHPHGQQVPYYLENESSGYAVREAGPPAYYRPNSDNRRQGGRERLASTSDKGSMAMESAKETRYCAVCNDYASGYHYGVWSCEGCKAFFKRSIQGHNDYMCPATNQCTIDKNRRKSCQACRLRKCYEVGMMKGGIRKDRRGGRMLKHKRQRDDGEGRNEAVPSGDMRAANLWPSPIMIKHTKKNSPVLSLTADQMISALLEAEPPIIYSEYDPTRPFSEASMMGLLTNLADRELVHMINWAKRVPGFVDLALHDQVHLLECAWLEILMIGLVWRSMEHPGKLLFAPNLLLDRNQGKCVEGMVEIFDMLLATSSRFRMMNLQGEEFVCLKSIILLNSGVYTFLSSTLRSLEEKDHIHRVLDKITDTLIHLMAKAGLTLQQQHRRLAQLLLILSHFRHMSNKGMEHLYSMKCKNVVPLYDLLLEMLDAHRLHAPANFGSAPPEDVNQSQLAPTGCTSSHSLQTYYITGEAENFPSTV

Compound	outcome	AC50
COc1cc(-c2nc(NC(=O)c3cc4cc(C)cc(C)c4n3CC(=O)O)sc2CCC2CCCCC2)c(OC)cc1Cl	inactive	–
Cc1ccc(Cl)cc1	inactive	–
Nc1ccccc1N	inactive	–
CCCc1cc(=O)[nH]c(=S)[nH]1	–	25 µM (active)
CCCCC(CC)COC(=O)CC(C(=O)OCC(CC)CCCC)S(=O)(=O)O (configuration not stated)	inactive	–
COc1cc(C=O)ccc1O	inactive	–
CCCCCCCC=O	inactive	–
Cc1cccc(Nc2cc(Cl)nc(SCC(=O)O)n2)c1C	inactive	–
CCc1c(C(=O)NN2CCCCC2)nn(-c2ccc(Cl)cc2Cl)c1-c1ccc(Br)cc1	inactive	–
CN1CCN(Cc2cc(-c3ccc4[nH]c(=O)oc4c3)co2)[C@@H](c2ccc(F)cc2)C1	inactive	–
COc1ccc2c(c1)c(CC(=O)O)c(C)n2C(=O)c1ccc(Cl)cc1	inactive	–
CNCc1cc(F)ccc1Oc1ccc(Cl)c(Cl)c1	inactive	–
COC(=O)c1ccc(O)cc1	inactive	–
Oc1ccc2ccccc2c1N=Nc1ccccc1	inactive	–
O=C(O)Cc1ccccc1Nc1c(Cl)cccc1Cl	inactive	–
COc1ccc(S(=O)(=O)N2C(=O)[C@@](c3ccccc3OC)(N3C[C@H](O)C[C@H]3C(=O)N(C)C)c3cc(Cl)ccc32)c(OC)c1	inactive	–
CN[C@H]1CC[C@@H](c2ccc(Cl)c(Cl)c2)c2ccc(S(N)(=O)=O)cc21	inactive	–
CCCCCCC(=O)OCC	inactive	–
Cc1nc(-c2ccc3c(c2)CCN(CCC2CCC(NC(=O)/C=C/c4ccc(F)cc4)CC2)CC3)no1 (configuration not stated)	inactive	–
CC(C)c1ccc(C(=O)N=C(N)N)cc1S(C)(=O)=O	inactive	–
CCCCCCCCCCCCCCCCCC(=O)O	inactive	–
